Source: PubChem BioAssay (National Center for Advancing Translational Sciences (NCATS))
HPGD inh: blocks human HPGD enzyme activity; Potency, µM, inactives show at the highest dose activity change, negative = inhibition, most hits filed as inhibitors; purified HPGD, NADH fluorescence kinetic, PGE2 substrate; AID 894; P15428; 150,000 tested, 4.3% active; active = well fitted inhibition curve with a large enough effect, not every such curve was filed as active; inconclusive = small, poorly fitted or top-dose-only effect, or another doubt; inactive = no such curve, though single readings can be large or run the other way; note: potency is the fitted concentration of half-maximal effect
Target sequence (P15428 whole entry, looked up): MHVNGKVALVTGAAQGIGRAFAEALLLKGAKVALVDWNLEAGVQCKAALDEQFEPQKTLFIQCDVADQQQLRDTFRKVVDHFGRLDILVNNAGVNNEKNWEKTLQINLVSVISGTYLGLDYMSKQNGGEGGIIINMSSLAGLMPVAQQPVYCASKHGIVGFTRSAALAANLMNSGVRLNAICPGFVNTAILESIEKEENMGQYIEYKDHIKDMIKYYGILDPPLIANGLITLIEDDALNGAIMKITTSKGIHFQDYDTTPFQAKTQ
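20 nM HPGD preincubated 15 min at room temperature with compound in 50 mM Tris-HCl pH 8, 0.01% Tween 20. Started with 1 mM NAD+ and 30 uM prostaglandin E2; NADH fluorescence (360/450 nm) read 5 times over 30-s intervals, last minus first.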
ALOX12 inhib: blocks human 12-lipoxygenase activity. Potency, µM (series often up to 57.1 µM), without a hit: top-dose activity change, negative = inhibition, usual class: inhibitors. 150,000 tested, 0.12% active. purified 12-hLO, xylenol orange hydroperoxide absorbance. P18054; note: potency is the fitted concentration of half-maximal effect; nearly all actives have a fitted effect of over 55% in size
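Lipoxygenase turnover measured by absorbance at 573 and 405 nm after Fe-XO development. Human 12hLO 150 nM, arachidonate 40 uM, pH 7.0 Hepes buffer with detergent; 15 min compound preincubation, 30 min reaction.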
IMPase cell inh: membrane-permeable compound that blocks inositol monophosphatase. P97697. CHO-M1 cells, IP1 accumulation, HTRF TR-FRET ratio. inhibition (IP1 accumulation), % at 46.1 µM. 120,000 tested, under 10 active. AID 901; active = well fitted curve in the direction sought with a large enough effect in the signal ratio, not every such curve was filed as active; inconclusive = small, poorly fitted or top-dose-only effect, or a change in a side signal; inactive = no such curve, though single readings can be large or run the other way; the % refers to the signal ratio;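 note: cells stimulated with carbachol in lithium chloride buffer; plate controls were DMSO basal wells for no effect and reference inhibitor wells for full effect; higher means more IMPase inhibition seen as more IP1 and lower FRET ratio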
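CHO-M1, 2000 cells/well, cultured 16–30 h; cpd up to 46 uM; carbachol (50 uM solution, stimulation buffer w/ 50 mM LiCl, pH 7.4), 30 min 37C; IP-One TR-FRET, 10 min RT; Ex 320/Em 665, 620; Hill-fit AC50.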
ALDH1A1 block: ALDH1A1 (human) enzyme inhibition. Purified ALDH1A1, NADH fluorescence, propionaldehyde substrate. Potency, µM (top dose mostly 75.3 µM), without a hit: top-dose activity, negative = inhibition, hits mostly inhibitors. 220,000 tested, 7.3% active. AID 1030; active = well fitted inhibition curve with a large enough effect, not every such curve was filed as active; inconclusive = small, poorly fitted or top-dose-only effect, or another doubt; inactive = no such curve, though single readings can be large or run the other way;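 note: potency is the fitted concentration of half-maximal effect; plate controls were no enzyme wells and a reference inhibitor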
IMPase Li inh: cell-permeable IMPase inhibitors with lithium potentiation; CHO-M1 cells, IP1 TR-FRET (IP-One), carbachol + lithium; AID 1457; Potency, µM (doses to about 59.4 µM), for the others: at the top dose activity, negative = IMPase inhibition, hits mostly inhibitors; 210,000 tested, 0.35% active;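 note: IP1 builds up when IMPase is blocked and the TR-FRET signal falls; potency is the fitted concentration of half-maximal effect; plate controls were basal vehicle for no effect and high inhibitor control for full effect; nearly all actives have a fitted effect of over 50% in size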
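Steps: plate 2000 CHO-M1 cells per well and culture 16–30 h; add compound and lithium; incubate 30 min, 37C; add d2-IP1 tracer and Eu cryptate anti-IP1 antibody in lysis buffer; read after 10 min at room temperature.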
NPSR antag: antagonists of human neuropeptide S receptor cAMP signaling; Q6W5P4; CHO-NPSR cells, cAMP TR-FRET, antagonist mode; Potency, µM (series often up to 38.3 µM), without a hit: top-dose activity change, negative = inhibition, hits mostly inhibitors; 220,000 tested, 1% active; AID 1461; note: potency is the fitted concentration of half-maximal effect; nearly all actives have a fitted effect of over 50% in size
Target sequence (Q6W5P4 whole entry, looked up): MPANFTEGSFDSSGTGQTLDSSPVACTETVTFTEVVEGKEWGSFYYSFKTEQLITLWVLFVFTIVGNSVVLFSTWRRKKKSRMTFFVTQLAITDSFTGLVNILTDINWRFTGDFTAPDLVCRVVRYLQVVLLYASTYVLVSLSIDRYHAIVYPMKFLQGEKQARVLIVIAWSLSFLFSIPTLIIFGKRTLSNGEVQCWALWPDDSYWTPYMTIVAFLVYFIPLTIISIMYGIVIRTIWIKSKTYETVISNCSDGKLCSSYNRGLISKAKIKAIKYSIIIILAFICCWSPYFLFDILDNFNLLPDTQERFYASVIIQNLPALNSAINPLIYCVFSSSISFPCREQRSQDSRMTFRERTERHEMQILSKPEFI
The depositor's hits bear a star; ? = inconclusive; nt = no result given; [ ] = another dose, or the depositor's remark. Compounds with a hit are over-represented: about 8.9% of the library has one in this group of screens. Unless noted, calls come from the whole dose curve; as a rule, active = well fitted curve in the direction sought with a large enough effect; inconclusive = small, poorly fitted or top-dose-only effect, or another doubt; inactive = no such curve, though single readings can be large; an effect the other way counts as inactive or inconclusive. Unless noted, % is set by controls: 0 for no effect and ±100 for the full control effect.

SMILES	HPGD inh	ALOX12 inhib	IMPase cell inh	ALDH1A1 block	IMPase Li inh	NPSR antag
C(=N\Nc1nc2ccccc2[nH]1)/c1ccccn1	nt	nt	nt	5%	19%	10µM*
O=C(Cn1c(=O)oc2ccccc21)NC(=O)NCc1ccccc1	6%	-3%	3	-13%	2%[38.3 µM]	-12%[46.1 µM]
CC(C)CCCNc1nc(N2CCOCC2)nc(N2CCOCC2)n1	-3%	0%	5	0%	4%	-17%
Cc1cccc(-n2cnc3cc(C(=O)N4CCc5ccccc54)ccc32)c1	22µM*	-3%	nt	?	13%	-26%
C=CCn1c(C)c(C(C)=O)c(N2CCN(c3ccccc3)CC2)nc1=S	-23%	-12%	-10	28µM*	2%[38.3 µM]	-8%[46.1 µM]
COc1ccc(-c2nc3cnccn3c2Nc2ccc3c(c2)OCO3)cc1	-19%	-6%	-2	-2%	13%	-13%
N#CC1=C(SCC(N)=O)NC(=O)CC1c1ccccc1Cl (stereo not drawn)	-4%	-6%	5	20µM*	-7%[38.3 µM]	-16%[46.1 µM]
COC(=O)C1C(=O)c2c([nH]c(C(=O)OCC3CCCO3)c2C)CC1C (stereo not drawn)	-5%	-2%	-1	?	25%[38.3 µM]	13µM*
CC(C)C12CN3CC(C(C)C)(CN(C1)C3c1ccc3c(c1)OCO3)C2=O (stereo not drawn)	3%	-6%	8	7.9µM*	25%[38.3 µM]	-20%[46.1 µM]
CCN(CC)c1ccc(/C=N/NC(=O)c2cnccn2)cc1	nt	nt	nt	22µM*	14%	3%
CC(=O)NC(C)C(c1cccs1)N1CCN(c2ccccc2)CC1 (stereo not drawn)	-3%	-3%	5	?	19%[38.3 µM]	-5%[46.1 µM]
Cc1cccc(N(CC(=O)NCc2ccccc2)S(C)(=O)=O)c1C	nt	nt	-2	nt	nt	nt
COc1ccc(CC(=O)N2N=C(C)CC2(O)C(F)(F)F)cc1OC (stereo not drawn)	nt	nt	nt	5%	-1%	11%
Cn1c(SCC(=O)O)nc2ccccc2c1=O	-13%	18%	6	0%	-13%[38.3 µM]	-2%[46.1 µM]
CN(Cc1ccncc1)C1CC(=O)N(c2ccc(Cl)cc2)C1=O (stereo not drawn)	-5%	-1%	-2	-10%	-19%[38.3 µM]	2%[46.1 µM]
Cc1ccccc1OCc1nc2ccccc2c(=O)n1/N=C/c1cn[nH]c1-c1ccc(Br)cc1	32µM*	5%	nt	3%	-5%	-38%
CC(=O)OCCCNc1cc(Sc2nc3ccccc3s2)c2nonc2c1[N+](=O)[O-]	2.5µM*	6%	-1	11µM*	22%	?
O=c1[nH]c(SCc2n[nH]c(=S)n2-c2ccccc2)nc2ccccc12	-24%	-6%	5	5%	21%[38.3 µM]	-6%[46.1 µM]
COc1ccc(C2=NO[C@@H]3C(=O)N(c4ccc5c(c4)OCCO5)C(=O)[C@H]23)cc1OC	-16%	-6%	1	?	3%[38.3 µM]	-16%[46.1 µM]
CC(/C=C/C=C(C)/C=C/C(=O)O)=C\C=C\C=C(C)\C=C\C=C(C)\C=C\C(=O)O	-21%	-3%	nt	32µM*	14%	nt
CCOC(=O)CSc1nnc(-c2c[nH]c3ccccc23)n1CC	-6%	0%	2	27%	-11%[38.3 µM]	-8%[46.1 µM]
Cc1nn(Cc2c(Cl)cccc2Cl)c(C)c1NC(=O)CCCn1nc([N+](=O)[O-])c(Cl)c1C	-4%	1%	-4	6.3µM*	11%	-16%
CC(C)(C)c1ccc(S(=O)(=O)Nc2ccccn2)cc1	nt	nt	nt	32µM*	0%	-2%
CCOC(=O)c1c(NC(=O)C2CCCO2)sc(C(N)=O)c1C (stereo not drawn)	-10%	0%	nt	?	0%	-3%
CCN(CC)c1ccc(NC(=O)Nc2ccccc2C(F)(F)F)cc1	-8%	-18%	3	4µM*	1%[38.3 µM]	-14%[46.1 µM]
SMILES	HPGD inh	ALOX12 inhib	IMPase cell inh	ALDH1A1 block	IMPase Li inh	NPSR antag
CCOC(=O)c1ccc(N2C(=O)CC(SCC(=O)Nc3ccc(S(N)(=O)=O)cc3)C2=O)cc1 (stereo not drawn)	nt	nt	nt	1.6µM*	-5%	21%
Cc1cc(C)nc(N/N=C/c2ccccc2)n1	14µM*	2%	2	10µM*	6%[38.3 µM]	-23%[46.1 µM]
Cc1ccc(S(=O)(=O)c2nc(S(C)(=O)=O)sc2N(C)C)cc1	-1%	3%	0	-14%	44%[38.3 µM]	-5%[46.1 µM]
N#CCSc1ccsc1C(=O)Nc1ccc(F)cc1	32µM*	-3%	2	7.1µM*	16%[38.3 µM]	19%[46.1 µM]
Cc1ccc(CN2CCN(/N=C/c3cc(Br)cc(Br)c3O)CC2)cc1	-14%	-5%	nt	?	12%	-4%
O=c1/c(=C/c2ccccn2)sc2nc3ccccc3n12	-8%	-2%	?	6%	-4%[38.3 µM]	1%[46.1 µM]
CN1/C(=C/C(=O)C2CCC2)Sc2ccccc21	-29%	-11%	2	3.5µM*	-9%[38.3 µM]	16%[46.1 µM]
Cc1cc(C(=O)COC(=O)c2ccc([N+](=O)[O-])o2)c(C)n1CC1CCCO1 (stereo not drawn)	nt	nt	nt	16µM*	8%	-4%
COc1ccc(NS(=O)(=O)c2ccc(N3CCOCC3)c(NC(=O)c3ccco3)c2)cc1	nt	nt	nt	?	7%	-26%
COC(=O)c1ccc(C(=O)OC)c(NC(=S)N2CCN(C)CC2)c1	nt	nt	nt	?	4%	5%
